Measurements: PubChem BioAssay (EPA / NIEHS)
The source made the active and inactive calls. Rule for the calls: active = hit-call score of the fitted dose curve at least 0.9, where 1 is the maximum; inactive = score below 0.9.

Legend:
[1] = APR_HepG2_StressKinase_1hr: Apredica 1-hour HepG2 Assay for Stress Kinase (AID 2282906); details: HepG2 stress kinase (phospho-c-Jun) imaging, actives raise or lower the signal
Procedure, shortened: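 High-content imaging of phospho-c-Jun immunostaining (with Hoechst nuclear identification) after a 1 h exposure of HepG2 cells to 10 concentrations from 0.39 to 200 uM, final DMSO 0.5%. Fitted bidirectionally against DMSO.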

[2] = APR_HepG2_NuclearSize_24hr: Apredica 24-hour HepG2 Assay for Nuclear Size (AID 2282907); details: high-content imaging, actives raise or lower the signal
Procedure, shortened: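 Nuclear size from Hoechst 33342-stained, formaldehyde-fixed HepG2 nuclei imaged by high-content microscopy, after 24 h dosing at ten concentrations from 0.39 to 200 uM in 0.5% DMSO; gain or loss relative to DMSO baseline.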

[3] = APR_HepG2_CellLoss_24hr: Apredica 24-hour HepG2 Assay for Cell Loss (AID 2282908); details: high-content imaging;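 for AC50: fit in both directions so a hit may be cell loss or gain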
Procedure, shortened: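 Nuclei stained with Hoechst 33342 after formaldehyde fixation (3.7%) were imaged at 20x to count cells. Exposure lasted 24 hr, at ten concentrations from 0.39 to 200 uM in duplicate, with 0.5% v/v DMSO. Fit bidirectional, relative to DMSO.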

[4] = APR_HepG2_MicrotubuleCSK_24hr: Apredica 24-hour HepG2 Assay for Microtubule CSK Stabilty (AID 2282909); details: HepG2 microtubule cytoskeleton imaging, actives raise or lower the signal
Procedure, shortened: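 Fixed HepG2 cells were stained for alpha-tubulin and imaged after 24 hr exposure to ten concentrations spanning 0.39–200 uM in 0.5% DMSO. Signal change was fitted in both directions relative to DMSO; taxol was the positive control.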

[5] = APR_HepG2_MitoticArrest_24hr: Apredica 24-hour HepG2 Assay for Mitotic Arrest (AID 2282910); details: high-content imaging, actives raise or lower the signal
Procedure, shortened: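 Treatment lasted 24 hr in the human HepG2 line at 0.39–200 uM, solvent held at 0.5% DMSO. Fixed cells were stained with Hoechst 33342 and anti-phospho-histone H3, imaged at 20x, and analysed by gain- or loss-of-signal fitting against DMSO.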

[6] = APR_HepG2_MitoMembPot_24hr: Apredica 24-hour HepG2 Assay for Mitochondrial Membrane Potential (AID 2282911); details: imaging, actives raise or lower the signal
Procedure, shortened: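 Cells are dosed for 24 hr across 0.39 to 200 uM with solvent held at 0.5% DMSO. They are then stained with 250 nM MitoTracker Red CMXRos for 30 min, fixed in 3.7% formaldehyde and imaged.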

[7] = APR_HepG2_MitoMass_24hr: Apredica 24-hour HepG2 Assay for Mitochondrial Mass (AID 2282912); details: high-content imaging, actives raise or lower the signal
Procedure, shortened: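 Endpoint is MitoTracker Red CMXRos (250 nM, 30 min, pre-fixation) intensity from 20x high-content imaging, nuclei located by Hoechst. Human HepG2 cells received ten concentrations from 0.39 to 200 uM in 0.5% DMSO for 24 hr, duplicate wells. Bidirectional fit relative to DMSO.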

[8] = APR_HepG2_CellCycleArrest_72hr: Apredica 72-hour HepG2 Assay for Cell Cycle Arrest (AID 2282914); details: high-content imaging, actives raise or lower the signal
Procedure, shortened: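 Read-out is Hoechst-stained nuclear DNA content measured by automated fluorescence imaging (20x, six images per well), fitted in both directions relative to DMSO. Human HepG2 liver cells received 0.39–200 uM compound for 72 hr at 0.5% v/v DMSO.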

[9] = APR_HepG2_CellLoss_72hr: Apredica 72-hour HepG2 Assay for Cell Loss (AID 2282915); details: high-content imaging
Procedure, shortened: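 HepG2 cells were exposed for 72 hr to compounds at 0.39–200 uM (ten concentrations, duplicate) in 0.5% v/v final DMSO. Nuclei were stained with Hoechst 33342 after 3.7% formaldehyde fixation, imaged at 20x, and counted; fits bidirectional versus DMSO.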

[10] = APR_HepG2_P-H2AX_72hr: Apredica 72-hour HepG2 Assay for H2AX Phosphorylation (AID 2282916); details: imaging, actives raise or lower the signal;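 note: phospho-histone H2A.x immunostain intensity per cell marking DNA damage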
Procedure, shortened: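 Phospho-histone H2A.x immunofluorescence, multiplexed with Hoechst and c-Jun, quantified by high-content imaging. Compounds applied to HepG2 for 72 h across ten concentrations (0.39–200 uM, 0.5% DMSO), in duplicate; DMSO baseline.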

[11] = APR_HepG2_MitoMembPot_72hr: Apredica 72-hour HepG2 Assay for Mitochondrial Membrane Potential (AID 2282917); details: imaging, actives raise or lower the signal
Procedure, shortened: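 HepG2 cells exposed 72 h to compounds at 0.39–200 uM (0.5% v/v DMSO, duplicates); MitoTracker Red CMXRos 250 nM loaded 30 min before 3.7% formaldehyde fixation, imaged by HCS fluorescence. Bidirectional fit versus DMSO.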

[12] = APR_HepG2_MitoticArrest_72hr: Apredica 72-hour HepG2 Assay for Mitotic Arrest (AID 2282918); details: high-content imaging, actives raise or lower the signal
Procedure, shortened: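 Read-out is phospho-histone H3 immunofluorescence with Hoechst nuclear segmentation, imaged at 20x. Human HepG2 liver cells received ten concentrations (0.39–200 uM, final DMSO 0.5% v/v) for 72 hr before fixation. Gain or loss of signal was fitted relative to DMSO.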

[13] = APR_HepG2_MicrotubuleCSK_72hr: Apredica 72-hour HepG2 Assay for Microtubule CSK Stabilty (AID 2282919); details: HepG2 microtubule cytoskeleton, high-content imaging, actives raise or lower the signal
Procedure, shortened: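 Ten-point dosing (0.39–200 uM, 0.5% DMSO) of HepG2 for 72 hr, with taxol as the cytoskeletal positive control. The cells were formaldehyde-fixed and then stained with alpha-tubulin/Cy5 and Hoechst. Imaging at 20x used a −2 um Z offset for tubulin.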

[14] = APR_HepG2_P-H2AX_24hr: Apredica 24-hour HepG2 Assay for H2AX Phosphorylation (AID 2282920); details: high-content imaging, actives raise or lower the signal
Procedure, shortened: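 HepG2, 24 hr, cpd 0.39–200 uM (10 conc, duplicate), DMSO 0.5% v/v final. Fix 3.7% formaldehyde, Triton X-100 permeabilize, anti-phospho-H2A.x 1:200 + Hoechst 2 ug/mL. Imaged, bidirectional fit vs DMSO.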

[15] = APR_HepG2_StressKinase_72hr: Apredica 72-hour HepG2 Assay for Stress Kinase (AID 2282921); details: HepG2 stress kinase (phospho-c-Jun) imaging, actives raise or lower the signal
Procedure, shortened: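 Stress kinase signal is phospho-c-Jun immunofluorescence (1:500 primary, Cy3 secondary) in fixed, permeabilized human HepG2 cells imaged at 20x. Exposure lasted 72 hr over ten concentrations from 0.39 to 200 uM, 0.5% DMSO, in duplicate. Bidirectional fit versus DMSO.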

[16] = APR_HepG2_StressKinase_24hr: Apredica 24-hour HepG2 Assay for Stress Kinase (AID 2282922); details: HepG2 stress kinase (phospho-c-Jun) imaging, actives raise or lower the signal
Procedure, shortened: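 After 24 hr compound treatment (up to 200 uM, final DMSO 0.5% v/v), HepG2 cells are fixed and multiplex-labeled; phospho-c-Jun intensity is captured by high-content fluorescence imaging and analyzed relative to DMSO.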

[17] = APR_HepG2_MitoMass_72hr: Apredica 72-hour HepG2 Assay for Mitochondrial Mass (AID 2282924); details: high-content imaging, actives raise or lower the signal;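 note: MitoTracker Red CMXRos stain intensity per cell imaged as mitochondrial mass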
Procedure, shortened: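 Steps: treat HepG2 72 hr (0.39–200 uM, duplicate wells); load MitoTracker Red CMXRos, 250 nM, 30 min; fix with 3.7% formaldehyde, permeabilise with 0.5% Triton X-100; capture images, nuclei via Hoechst 33342; fit bidirectionally against DMSO.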

[18] = APR_HepG2_NuclearSize_72hr: Apredica 72-hour HepG2 Assay for Nuclear Size (AID 2282925); details: high-content imaging, actives raise or lower the signal
Procedure, shortened: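 Compounds (0.39–200 uM, final DMSO 0.5%) were applied to HepG2 for 72 hr. Cells were then formaldehyde-fixed, permeabilized and labelled with Hoechst 33342. Nuclear diameter was quantified from six images per well.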

[19] = APR_HepG2_p53Act_72hr: Apredica 72-hour HepG2 Assay for p53 Activation (AID 2282923); details: high-content imaging, actives raise or lower the signal;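 note: average cellular p53 protein immunofluorescence intensity in HepG2 cells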
Procedure, shortened: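 After 72 h with compound (ten points, 0.39 to 200 uM, final DMSO 0.5% v/v), fixed HepG2 cells were labelled with sheep anti-p53 and Hoechst 33342 and imaged; gain or loss versus DMSO scored.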

[20] = APR_HepG2_p53Act_24hr: Apredica 24-hour HepG2 Assay for p53 Activation (AID 2282913); details: high-content imaging, actives raise or lower the signal;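 note: p53 protein immunofluorescence averaged per cell in HepG2 with Hoechst nuclei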
Procedure, shortened: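 Human HepG2 liver cells; 24 hr cpd treatment, 0.39–200 uM, 0.5% DMSO final. Fixed in 3.7% formaldehyde, permeabilized with 0.5% Triton X-100, stained with anti-p53/Cy5 plus Hoechst 33342. Six images per well at 20x; gain or loss vs DMSO.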

Measured: AC50

CCN(CC)C(=O)c1cccc(C)c1
not listed: [19] | [20]
inactive: all other assays above

COC(=O)c1ccc(CNS(C)(=O)=O)cc1S(=O)(=O)NC(=O)Nc1nc(OC)cc(OC)n1
not listed: [14] | [20]
inactive: all other assays above

CCCCCOC(=O)COc1cc(N2C(=O)C3=C(CCCC3)C2=O)c(F)cc1Cl
active: [1] 87.4 µM | [9] 105 µM | [14] 119 µM
not listed: [19] | [20]
inactive: all other assays above

Cc1nn(C)c(Oc2ccccc2)c1C=NOCc1ccc(C(=O)OC(C)(C)C)cc1
active: [3] 6.62 µM | [8] 19.8 µM | [9] 19.8 µM | [12] 40.3 µM | [13] 21.2 µM
not listed: [14]
inactive: all other assays above

CCCOC(=O)NCCCN(C)C
not listed: [20]
inactive: all other assays above

O=C(Nc1ccc([N+](=O)[O-])cc1Cl)c1cc(Cl)ccc1O
active: [1] 0.364 µM | [3] 0.332 µM | [4] 0.672 µM | [5] 0.784 µM | [7] 2.63 µM | [8] 0.463 µM | [9] 0.331 µM | [11] 1.06 µM | [12] 0.238 µM | [13] 0.0444 µM
inactive: [2] | [6] | [10] | [15] | [16] | [19] | [17] | [18]

C#C[C@]1(O)CC[C@H]2[C@@H]3CCC4=CC(=O)CC[C@@H]4[C@H]3CC[C@@]21CC
not listed: [1] | [20]
inactive: all other assays above

CSC(=O)c1cccc2nnsc12
not listed: [14] | [20]
inactive: all other assays above

CC(=O)S[C@@H]1CC2=CC(=O)CC[C@]2(C)[C@H]2CC[C@@]3(C)[C@@H](CC[C@@]34CCC(=O)O4)[C@H]12
active: [3] 54.6 µM | [5] 30.2 µM | [6] 82.3 µM | [7] 29.1 µM | [8] 44.1 µM | [9] 39.3 µM | [10] 35 µM | [11] 100 µM | [12] 53.6 µM | [15] 49.3 µM | [16] 48.6 µM | [19] 40.3 µM | [17] 96.8 µM
inactive: [2] | [4] | [13] | [18]

O=C(O)c1ccccc1
not listed: [1] | [14] | [20]
inactive: all other assays above

CN(C)C(=O)Nc1ccc(Cl)c(Cl)c1
active: [11] 15.7 µM
not listed: [14] | [20]
inactive: all other assays above

CC(=O)[C@H]1CC[C@H]2[C@@H]3CCC4=CC(=O)CC[C@]4(C)[C@H]3CC[C@]12C
inactive: [2] | [6] | [11] | [13] | [15] | [16] | [17] | [18]
active: [3] 101 µM | [4] 104 µM | [5] 100 µM | [7] 106 µM | [8] 165 µM | [9] 95.6 µM | [10] 94.1 µM | [12] 81.6 µM | [19] 97.2 µM

CCOC(=O)C(C)Oc1ccc(Oc2cnc3cc(Cl)ccc3n2)cc1 (configuration not stated)
active: [3] 58.5 µM | [9] 80.6 µM | [11] 13.6 µM | [13] 95.1 µM
not listed: [14] | [19] | [20]
inactive: all other assays above
